UHRF1 binding = human UHRF1 methylated DNA binding inhibitors. Q96T88. UHRF1 binding to methylated oligo, TR-FRET. inhibition, % at 4.4 µM. hit rate 0.75% among 370,000;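 also: UHRF1 SRA domain binding a hemimethylated CpG hairpin DNA probe; 0% = median of test compound wells and 100% = reference inhibitor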
PRMT1 FP inh = inhibitors of human PRMT1 | inhibition, % at 2.79 µM | recombinant PRMT1, activity-based probe fluorescence polarization | AID 652257 | hit rate 1.3% among 370,000;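 active = inhibition above about 21% made by adding two undisclosed values, limit read from the data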
Target sequence (Q99873 whole entry, looked up): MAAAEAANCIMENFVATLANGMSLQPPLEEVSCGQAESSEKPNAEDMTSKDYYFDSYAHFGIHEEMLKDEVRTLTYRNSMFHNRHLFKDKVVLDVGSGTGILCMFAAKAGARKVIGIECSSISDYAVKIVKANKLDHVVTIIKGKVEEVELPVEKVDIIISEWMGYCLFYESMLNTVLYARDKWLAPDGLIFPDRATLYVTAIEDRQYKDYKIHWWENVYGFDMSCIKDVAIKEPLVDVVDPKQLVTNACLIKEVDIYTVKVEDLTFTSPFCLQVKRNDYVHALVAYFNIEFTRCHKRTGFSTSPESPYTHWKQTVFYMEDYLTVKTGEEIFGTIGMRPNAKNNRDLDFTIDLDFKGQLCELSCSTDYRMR
LEDGF integ inh = blocks HIV-1 LEDGF/p75-dependent DNA integration; hit rate 0.64% among 370,000; TR-FRET IN-LEDGF/p75 DNA integration, Eu/Cy5; inhibition, % at 3.7 µM;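 active = inhibition above the screen-wide mean plus 3 SD, cut at about 13% in these data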;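 also: signal is the Cy5 over europium emission ratio at 671 and 618 nm; 0% = plate median of compound wells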
MBD2 inh = inhibitors of human MBD2 binding to methylated oligonucleotide; TR-FRET; inhibition, % at 4.4 µM; hit rate 0.31% among 370,000; AID 686964; in the data active = inhibition above about 13%
UHRF1 ctr MBD2 = UHRF1 methyl-oligo binding inhibition as MBD2 counter-screen; hit rate 25% among 1,000; AID 720530; inhibition, % at 4.4 µM; UHRF1 binding to methylated oligonucleotide, TR-FRET; shares compounds with MBD2 inh;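 also: UHRF1 SRA domain binding a labeled hemimethylated CpG hairpin DNA; 0% = vehicle only and 100% = reference inhibitor with vehicle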
MBD2 confirm = MBD2-DBD methyl-DNA binding inhibition, TR-FRET confirmation; hit rate 26% among 1,000; TR-FRET MBD2-DBD binding to methylated oligonucleotide; AID 720531; inhibition, % at 4.4 µM; shares compounds with MBD2 inh; in the data active = inhibition above about 14%
IN multimer act = counter-screen for LEDGF/p75 integration inhibitors: HIV-1 integrase multimerization activators. shares compounds with LEDGF integ inh. TR-FRET HIV-1 integrase multimerization, biochemical. activation, % at 7.7 µM. hit rate 17% among 2,000. AID 1053131; in the data active = activation above about 8.9%
TR-FRET interf = TR-FRET optical interference, LEDGF/p75 integration counter-screen | shares compounds with LEDGF integ inh | TR-FRET optical interference counterscreen, HIV-1 IN multimerization | AID 1053135 | 2,000 tested, under 10 active | inhibition, % at 7.7 µM;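 active = inhibition above the mean over all tested compounds plus 3 SD, which no compound reached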;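 also: 0% = integrase with antibodies and DMSO and 100% = antibodies without integrase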
IN-LEDGF confirm = confirmation of HIV-1 LEDGF/p75-dependent integration inhibitors | shares compounds with LEDGF integ inh | TR-FRET LEDGF/p75-dependent HIV-1 integration, biochemical | inhibition, % at 3.7 µM | hit rate 36% among 2,000; in the data active = inhibition above about 14%
* = called active by the depositor; / = no result given; ! = not confirmed by another sample. Shown are actives, neighbours in structure and some others; about 2.5% of the full set was active somewhere. Rule as the data show it, unless noted: active = inhibition above about 21%; inactive = the rest.

SMILES	UHRF1 binding	PRMT1 FP inh	LEDGF integ inh	MBD2 inh	UHRF1 ctr MBD2	MBD2 confirm	others
C=C(C)C(=O)Nc1cccc(C2=NOC3(C2)C[C@@H](C(N)=O)N(C(=O)/C(C)=C/C)C3)c1 (some centres not stated)	89*	2	39*	38*	91*	69*	IN multimer act=57*;TR-FRET interf=-285;IN-LEDGF confirm=52*
CC(C)(CO)NC(=O)C(Cc1ccccc1)N1C(=O)c2ccccc2C1=O (configuration not stated)	-2	-1	2	1	/	/
COc1ccccc1N1CCN(C(=O)C(C)CS(=O)(=O)c2ccc3c(c2)NC(=O)CS3)CC1 (configuration not stated)	83*	10	57*	77*	15	8
O=C(O)c1ccc(-n2cccc2/C=C2/NC(=O)N(c3ccccc3)C2=O)cc1	77*	13	22*	37*	72*	44*	IN multimer act=14*;TR-FRET interf=-72;IN-LEDGF confirm=31*
O=C(O)CC1CC(O)CCC1=O (configuration not stated)	4	4	-1	28*	8	1
O=C1c2cccc(NCCCNCCO)c2C(=O)c2cccc(NCCCNCCO)c21	93*	8	16*	105*	82*	102*	IN multimer act=18*;TR-FRET interf=-89;IN-LEDGF confirm=13*
CC(C)CCNC(=O)c1cc(S(=O)(=O)N2CCC3(CC2)OCCO3)ccc1F	3	2	1	-2	/	/
Cc1onc(-c2ccccc2Cl)c1C(=O)N1CCC(Cc2ccccc2)CC1	29*	8	1	16*	8	2
COc1cccc(C(c2c(C)[nH]n(-c3ccccc3)c2=O)c2c(C)[nH]n(-c3ccccc3)c2=O)c1OC	18	-2	21*	17*	2	1	IN multimer act=3;TR-FRET interf=-10;IN-LEDGF confirm=-2
Cc1[nH]n(-c2ccccc2)c(=O)c1C(c1ccc(O)c([N+](=O)[O-])c1)c1c(C)[nH]n(-c2ccccc2)c1=O	15	3	38*	15*	2	-4	IN multimer act=4;TR-FRET interf=-19;IN-LEDGF confirm=-4
CC(C)CC1COC(=O)N1 (configuration not stated)	1	-2	3	1	/	/
CC1=NNC(=O)C1CCC(=O)N/N=C/c1ccccc1 (configuration not stated)	-1	0	-5	27*	7	2
Cc1ccccc1/[N+]([O-])=C/c1cccs1	-4	6	3	-6	/	/
CNc1ncnc2c1ncn2[C@H]1CN(Cc2cccc3ccccc23)C[C@@H](CO)O1	11	0	3	1	/	/
CC[N+](CC)(CC)CCCCOc1ccc2c(c1)C(=O)c1cc(OCCCC[N+](CC)(CC)CC)ccc1-2	31*	-3	1	21*	49*	32*
O=C(COC(=O)c1cncc(Br)c1)NCc1ccco1	44*	18	16*	14*	26*	14*	IN multimer act=7;TR-FRET interf=-36;IN-LEDGF confirm=29*
Cc1ccc(NS(=O)(=O)c2ccc(NC(=O)c3ccccc3C(=O)O)cc2)cc1C	-1	0	-3	-4	/	/
COc1cccc(C(c2c(C)[nH]n(-c3ccccc3)c2=O)c2c(C)[nH]n(-c3ccccc3)c2=O)c1O	21*	11	23*	21*	-4	0	IN multimer act=5;TR-FRET interf=-27;IN-LEDGF confirm=7
COc1ccc(OC)c2nc3c(C(=O)NCCN(C)C)cccc3nc12	56*	-2	2	53*	71*	63*
CC(C)CC1Nc2ncnc(N3CCOCC3)c2N(Cc2ccc(Cl)cc2)C1=O (configuration not stated)	24*!	-1	-1	21*!	2	1
O=C(C1CCCCC1)N1CCC2CC1c1cc(Cl)ccc12 (configuration not stated)	-1	4	-4	2	/	/
COc1cc(/C=C2\CCc3c2nc2ccccc2c3C(=O)O)cc(OC)c1OC	48*	9	26*	26*	34*	14*	IN multimer act=7;TR-FRET interf=-37;IN-LEDGF confirm=34*
N#Cc1c(SCC(=O)Nc2ccc(C(F)(F)F)cc2)sc2c(O)cc(=O)[nH]c12	2	14	4	-3	/	/
CN1CSC2=C(C#N)C(c3cccc(OCc4ccccc4)c3)CC(=O)N2C1 (configuration not stated)	-1	20	-4	-4	/	/
Cn1cc(C[C@H](NC(=O)OC(C)(C)C)C(=O)N[C@@H](CO)Cc2ccccc2)c2ccccc21	2	-5	1	26*	7	2
SMILES	UHRF1 binding	PRMT1 FP inh	LEDGF integ inh	MBD2 inh	UHRF1 ctr MBD2	MBD2 confirm	others
Cc1ccc(-n2c(-c3ccccc3)c[nH]c2=S)cc1	-2	17	-2	-4	/	/
COC(=O)Cc1ccc(NC(=S)NNC(=O)C2CC2)cc1	-1	0	-3	0	/	/
Cc1ccc(S(=O)(=O)N2CCOCC2)cc1NC(=O)CSc1nc(N)cc(N)n1	1	11	-6	7	/	/
CCCN=C1N(C)C[C@@H]2[C@@H]3C(=O)N(C)C(=O)[C@@H]3[C@](CC)(C(=O)OC)N12	1	1	-1	0	/	/
C=CCN1C(=O)[C@@H](CC(=O)NCCCCc2ccccc2)[C@]2(C(=O)OC)CCCCC=C12	0	4	-2	-2	/	/
COc1ccc(NC(=O)COC(=O)Cc2c(F)cccc2Cl)cc1	0	1	1	-1	/	/
COc1ccccc1C=NNC(=O)NN=Cc1ccccc1OC	-3	-2	0	1	/	/
COc1ccc(C23CC4CC(CC(C4)C2)C3)cc1C(=O)NCCN(C)C	0	-2	0	0	/	/
CCOc1cc(N2CCOCC2)c(OCC)cc1NC(C)C(=O)N1CCN(CC)CC1 (configuration not stated)	91*	15	63*	51*	1	-3	IN multimer act=2;TR-FRET interf=-10;IN-LEDGF confirm=10
CC(OC(=O)c1ccc(Cl)c(S(=O)(=O)Nc2ccc(F)cc2)c1)C(=O)NC(N)=O (configuration not stated)	2	5	-5	4	/	/
COC(=O)c1cc(O)cc(OC)c1Oc1cc(C)cc(O)c1C(=O)O	29*	8	19*	14*	56*	30*	IN multimer act=40*;TR-FRET interf=-202;IN-LEDGF confirm=58*
CCOC1=C2[C@H](c3ccc(CC)cc3)N(S(=O)(=O)c3ccc(C)cc3)C[C@H]2n2c(=O)n(-c3ccccc3)c(=O)n2C1	0	-2	-7	-6	/	/
COCCCn1cc(CN2CC(N3CCN(C)CC3)CS2(=O)=O)nn1 (configuration not stated)	20	-2	-2	13*	12	6
CCOc1ccccc1CN1CCN(CCCn2cccn2)CC1CCO (configuration not stated)	5	-4	-1	1	/	/

Screening data: PubChem, The Scripps Research Institute Molecular Screening Center
